Results filed as inconclusive are left out. Active and inactive are the calls of the source. Unless noted, the call rests on the fitted dose curve; in most records, active means well fitted curve in the direction sought with a large enough effect in the repeat runs; inconclusive means weak or mixed curves; inactive means no such curve, though single readings can be large; an effect the other way counts as inactive or inconclusive.
How the values were obtained:
[1] = qHTS assay to identify small molecule antagonists of the estrogen receptor alpha (ER-alpha) signaling pathway using the BG1 cell line in the presence of 0.1 nM 17-beta-estradiol - cell viability counter screen (AID 1259241); further: nearly all actives have a fitted effect of over 40% in size
How it was run: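 VM7Luc4E2, 4,000 cells/well, phenol red-free medium + 10% charcoal-stripped FBS; 24 hr plating; cpd + 0.1 nM E2 final, 22 hr 37C/5% CO2; CellTiter-Fluor 30 min, fluorescence.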

[2] = qHTS assay to identify small molecule antagonists of the androgen receptor (AR) signaling pathway using the MDA cell line in the presence of 0.5 nM R1881 - cell viability counter screen (AID 1259242); further: nearly all actives have a fitted effect of over 45% in size
How it was run: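 MDA-kb2 cells (human breast carcinoma, stably carrying MMTV-luciferase reporter) were exposed to compounds with 0.5 nM R1881 (final) for 16 hr at 37C, 0% CO2; viability then read as live-cell protease fluorescence (CellTiter-Fluor, 30 min) in the same wells.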

[3] = molecular target: Androgen receptor (Homo sapiens) (UniProt P10275); assay: qHTS assay to identify small molecule antagonists of the androgen receptor (AR) signaling pathway using the MDA cell line in the presence of 0.5 nM R1881 (AID 1259243); further: nearly all actives have a fitted effect of over 50% in size
Androgen receptor (Homo sapiens), sequence (P10275 whole entry, looked up): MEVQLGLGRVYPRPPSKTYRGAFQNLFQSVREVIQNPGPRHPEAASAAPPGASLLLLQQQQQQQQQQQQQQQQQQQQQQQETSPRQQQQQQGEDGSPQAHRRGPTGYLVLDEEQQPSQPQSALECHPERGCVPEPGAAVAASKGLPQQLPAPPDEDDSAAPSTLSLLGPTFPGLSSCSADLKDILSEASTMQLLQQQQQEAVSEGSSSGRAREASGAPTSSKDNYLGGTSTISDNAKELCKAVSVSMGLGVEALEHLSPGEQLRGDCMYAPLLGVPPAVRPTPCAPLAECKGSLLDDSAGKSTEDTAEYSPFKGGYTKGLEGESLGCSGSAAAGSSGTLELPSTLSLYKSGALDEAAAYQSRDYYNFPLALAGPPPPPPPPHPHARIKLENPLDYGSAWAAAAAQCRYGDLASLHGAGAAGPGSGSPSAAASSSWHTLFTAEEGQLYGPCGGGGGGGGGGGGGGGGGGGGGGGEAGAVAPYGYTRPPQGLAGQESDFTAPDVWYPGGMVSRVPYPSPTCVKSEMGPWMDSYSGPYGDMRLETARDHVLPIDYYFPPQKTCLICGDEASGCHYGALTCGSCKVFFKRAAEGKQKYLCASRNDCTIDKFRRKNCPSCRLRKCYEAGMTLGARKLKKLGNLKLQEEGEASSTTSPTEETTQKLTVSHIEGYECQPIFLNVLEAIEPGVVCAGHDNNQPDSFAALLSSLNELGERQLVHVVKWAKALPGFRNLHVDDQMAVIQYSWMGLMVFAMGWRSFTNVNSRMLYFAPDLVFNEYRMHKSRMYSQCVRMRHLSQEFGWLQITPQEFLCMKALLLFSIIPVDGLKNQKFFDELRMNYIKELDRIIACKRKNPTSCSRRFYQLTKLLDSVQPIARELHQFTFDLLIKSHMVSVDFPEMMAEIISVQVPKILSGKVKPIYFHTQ
How it was run: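 MDA-kb2 human breast carcinoma cells carrying an MMTV-luciferase reporter (AR- and GR-responsive) were plated, rested 5 hr at 37C, dosed with compounds, then stimulated with 0.5 nM R1881 (final) for 16 hr; luminescence was read after ONE-Glo.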

[4] = molecular target: Estrogen receptor (Homo sapiens) (UniProt P03372); assay: qHTS assay to identify small molecule antagonists of the estrogen receptor alpha (ER-alpha) signaling pathway using the BG1 cell line in the presence of 0.1 nM 17-beta-estradiol (AID 1259244); further: nearly all actives have a fitted effect of over 50% in size
Estrogen receptor (Homo sapiens), sequence (P03372 whole entry, looked up): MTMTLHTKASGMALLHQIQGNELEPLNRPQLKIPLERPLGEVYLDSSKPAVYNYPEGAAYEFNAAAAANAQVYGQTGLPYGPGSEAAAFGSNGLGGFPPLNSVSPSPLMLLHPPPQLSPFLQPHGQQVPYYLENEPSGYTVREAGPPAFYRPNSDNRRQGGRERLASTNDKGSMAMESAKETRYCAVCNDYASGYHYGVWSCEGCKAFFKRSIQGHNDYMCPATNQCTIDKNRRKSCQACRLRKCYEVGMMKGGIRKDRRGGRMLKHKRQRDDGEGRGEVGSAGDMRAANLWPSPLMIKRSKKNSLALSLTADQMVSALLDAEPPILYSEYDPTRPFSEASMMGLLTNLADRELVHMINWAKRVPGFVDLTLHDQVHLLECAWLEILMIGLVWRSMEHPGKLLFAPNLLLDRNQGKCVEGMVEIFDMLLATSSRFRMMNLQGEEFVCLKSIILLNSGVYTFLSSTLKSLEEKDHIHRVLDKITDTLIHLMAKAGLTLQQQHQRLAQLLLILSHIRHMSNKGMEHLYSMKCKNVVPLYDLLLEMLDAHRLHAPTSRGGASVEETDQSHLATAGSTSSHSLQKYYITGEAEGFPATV
How it was run: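 VM7Luc4E2 cells (endogenous full-length ER-alpha, stable 4xERE-luciferase) were grown 5 days in phenol red-free medium with charcoal-stripped FBS, then exposed 22 h at 37C to compounds plus 0.1 nM (final) 17beta-estradiol; ONE-Glo luminescence read-out.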

[5] = qHTS assay to identify small molecule HDAC inhibitors (AID 1259364); further: top concentration of the series differs between compounds; nearly all actives have a fitted effect of over 45% in size
How it was run: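 Wild-type HCT-116 cells were plated overnight, exposed to compounds for 2 h at 37 °C, then given HDAC-Glo class I/II luminogenic reagent for 30 min at room temperature before luminescence was read.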

[6] = qHTS assay to identify small molecule HDAC inhibitors - cell viability counter screen (AID 1259365); further: series mostly up to about 92 µM; nearly all actives have a fitted effect of over 50% in size
How it was run: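 Luminescence from CellTiter-Glo, developed 30min at room temperature, reports viability of wild-type HCT-116 cells treated 2hr with compounds at 37 C and 5% CO2 after overnight plating.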

[7] = qHTS assay to identify small molecule agonists of the sonic hedgehog signaling (Shh) pathway - cell viability counter screen (AID 1259366); further: nearly all actives have a fitted effect of over 50% in size
How it was run: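 Cytotoxicity counter screen run in the same wells as the Shh reporter assay. NIH/3T3 cells carrying a Gli1 response element–driven luciferase were treated with DMSO-dissolved compounds for 24hr, and live-cell protease activity was measured with CellTiter-Fluor.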

[8] = qHTS assay to identify small molecule antagonists of the sonic hedgehog signaling (Shh) pathway - cell viability counter screen (AID 1259367); further: nearly all actives have a fitted effect of over 55% in size
How it was run: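 After a 4 hr settling period, 3T3 Gli1-Luc cells were treated with DMSO-dissolved chemicals and conditioned medium, kept 24 hr at 37C in 5% CO2, and assayed for viability by CellTiter-Fluor fluorescence following 1 hr reagent incubation.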

[9] = qHTS assay to identify small molecule agonists of the sonic hedgehog signaling (Shh) pathway (AID 1259368; calls by dose curve; further: series mostly up to about 92 µM; nearly all actives have a fitted effect of over 15% in size)
How it was run: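 NIH/3T3-derived 3T3Gli1-Luc cells carrying a stably integrated Gli1 response element–firefly luciferase reporter were plated, left 4 hr at 37 C, then given compounds in DMSO for 24 hr. Luminescence was read 30 min after adding luciferase reagent.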

[10] = qHTS assay to identify small molecule antagonists of the sonic hedgehog signaling (Shh) pathway (AID 1259369; calls by dose curve; further: nearly all actives have a fitted effect of over 45% in size)
How it was run: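 NIH/3T3-derived 3T3Gli1-Luc cells with stably integrated Gli1-Luc reporter were preincubated 4hr at 37 C, then given compounds in DMSO plus Shh conditioned medium and incubated 24hr. Firefly luciferase luminescence read after 30min reagent at room temperature.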

[11] = qHTS assay to identify small molecule agonists of the estrogen receptor beta (ER-beta) signaling pathway - cell viability counter screen (AID 1259380); further: nearly all actives have a fitted effect of over 30% in size
How it was run: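 ER-beta-UAS-bla HEK293T cells in medium with 2% charcoal-stripped FBS were preincubated 6 hr at 37C, dosed with compound in DMSO for 16 hr, then after the bla read, CellTiter-Glo was added for 30 min at room temperature; luminescence recorded.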

[12] = molecular target: Estrogen receptor (Homo sapiens) (UniProt P03372); assay: qHTS assay to identify small molecule agonists of the estrogen receptor alpha (ER-alpha) signaling pathway in the presence of an antagonist (AID 1259383; calls by dose curve; further: top concentration of the series differs between compounds; nearly all actives have a fitted effect of over 15% in size)
How it was run: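 VM7Luc4E2 cells (endogenous full-length ER-alpha, 4×ERE-luciferase) were precultured 5 days in phenol red-free medium with 10% charcoal-stripped FBS, given 10.0nM ICI-182,780 (final), then treated with compounds at 15 concentrations for 22hr at 37C; luminescence read with ONE-Glo.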

[13] = qHTS assay to identify small molecule agonists or antagonists of the thyroid stimulating hormone receptor (TSHR) signaling pathway - wild type cell line counter screen (AID 1259384; calls by dose curve)
How it was run: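 Wild-type HEK293 cells were plated 18 h at 37 C/5% CO2, pin-dosed with compound plus Ro20-1724 medium, held 30 min at room temperature, then given cAMP-d2 and anti-cAMP-cryptate; fluorescence was read after 1 h. Fifteen concentrations, triplicate.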

[14] = molecular target: Thyrotropin receptor (Homo sapiens) (UniProt P16473); assay: qHTS assay to identify small molecule antagonists of the thyroid stimulating hormone receptor (TSHR) signaling pathway (AID 1259385; calls by dose curve; further: nearly all actives have a fitted effect of over 20% in size)
Thyrotropin receptor (Homo sapiens), sequence (P16473 whole entry, looked up): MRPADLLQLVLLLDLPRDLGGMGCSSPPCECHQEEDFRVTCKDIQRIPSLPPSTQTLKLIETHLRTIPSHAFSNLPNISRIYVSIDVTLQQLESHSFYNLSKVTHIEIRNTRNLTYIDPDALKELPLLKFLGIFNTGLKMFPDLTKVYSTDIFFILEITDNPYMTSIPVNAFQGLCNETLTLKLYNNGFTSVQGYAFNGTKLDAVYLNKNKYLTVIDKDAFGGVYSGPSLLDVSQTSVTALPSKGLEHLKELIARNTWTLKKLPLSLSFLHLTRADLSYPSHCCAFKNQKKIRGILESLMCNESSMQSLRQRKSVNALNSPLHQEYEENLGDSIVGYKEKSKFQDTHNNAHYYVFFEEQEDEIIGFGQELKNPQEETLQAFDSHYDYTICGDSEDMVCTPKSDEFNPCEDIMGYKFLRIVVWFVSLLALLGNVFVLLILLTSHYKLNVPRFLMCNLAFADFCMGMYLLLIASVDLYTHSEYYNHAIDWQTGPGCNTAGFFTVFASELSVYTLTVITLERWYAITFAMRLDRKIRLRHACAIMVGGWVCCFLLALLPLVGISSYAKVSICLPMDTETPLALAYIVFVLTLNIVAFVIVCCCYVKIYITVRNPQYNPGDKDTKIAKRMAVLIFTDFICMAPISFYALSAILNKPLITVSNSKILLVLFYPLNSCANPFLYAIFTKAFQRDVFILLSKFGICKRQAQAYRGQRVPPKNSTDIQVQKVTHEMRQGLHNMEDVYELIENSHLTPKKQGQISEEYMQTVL
How it was run: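 TSHR-HEK293 cells were plated and held 18 h at 37C/5% CO2, then given compound plus Ro20-1724 and stimulated with TSH at 1.5 ng/mL final. After 30 min at room temperature, cAMP was detected with cAMP-d2/anti-cAMP-cryptate (1 h) by fluorescence.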

[15] = qHTS assay to identify small molecule phospholipidosis (PLD) inducers (AID 1259344; active means well fitted curve in the direction sought with a large enough effect; an effect the other way counts as inactive or inconclusive)
How it was run: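 HepG2 cells grown on collagen I take up LipidTOX Red while exposed to compound for 24 h; after fixation they are imaged at 20x and pit metrics are extracted.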

[16] = qHTS assay to identify small molecule agonists of the androgen receptor (AR) signaling pathway in the presence of an antagonist - cell viability counter screen (AID 1259379); further: series mostly up to about 92 µM; nearly all actives have a fitted effect of over 25% in size
How it was run: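 MDA-kb2 human breast carcinoma cells (stable MMTV-luciferase, AR/GR responsive) were seeded 3,000 cells/well, pre-incubated 5 hr at 37C without CO2, then given 3.0uM nilutamide and compounds at 15 concentrations for 16 hr. Viability was read by CellTiter-Fluor fluorescence.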

[17] = molecular target: Androgen receptor (Homo sapiens) (UniProt P10275); assay: qHTS assay to identify small molecule agonists of the androgen receptor (AR) signaling pathway in the presence of an antagonist (AID 1259381; calls by dose curve; further: nearly all actives have a fitted effect of over 15% in size; further: potency means the concentration at half of the fitted maximal effect)
How it was run: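 MDA-kb2 human breast carcinoma cells carrying an MMTV-luciferase reporter (AR- and GR-responsive) were treated with compounds at 15 concentrations plus 3.0uM final nilutamide for 16hr at 37C without CO2; luminescence was read after ONE-Glo addition.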

[18] = qHTS assay to identify small molecule antagonists of the estrogen receptor beta (ER-beta) signaling pathway - cell viability counter screen (AID 1259382); further: series mostly up to about 92 µM; nearly all actives have a fitted effect of over 55% in size
How it was run: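 ER-beta-UAS-bla HEK293T cells (2,000/well, 2% charcoal-stripped FBS) were pre-incubated 6 hr at 37C, then given compound plus 1nM final 17-beta-estradiol for 16 hr. Viability was read in the same wells by CellTiter-Glo luminescence after 30 min at room temperature.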

[19] = molecular target: Estrogen receptor beta (Homo sapiens) (UniProt Q92731); assay: qHTS assay to identify small molecule agonists of the estrogen receptor beta (ER-beta) signaling pathway (AID 1259377; active means well fitted activation curve with a large enough effect in the signal ratio in the repeat runs, not every such curve was filed as active; the % refers to the signal ratio)
Estrogen receptor beta (Homo sapiens), sequence (Q92731 whole entry, looked up): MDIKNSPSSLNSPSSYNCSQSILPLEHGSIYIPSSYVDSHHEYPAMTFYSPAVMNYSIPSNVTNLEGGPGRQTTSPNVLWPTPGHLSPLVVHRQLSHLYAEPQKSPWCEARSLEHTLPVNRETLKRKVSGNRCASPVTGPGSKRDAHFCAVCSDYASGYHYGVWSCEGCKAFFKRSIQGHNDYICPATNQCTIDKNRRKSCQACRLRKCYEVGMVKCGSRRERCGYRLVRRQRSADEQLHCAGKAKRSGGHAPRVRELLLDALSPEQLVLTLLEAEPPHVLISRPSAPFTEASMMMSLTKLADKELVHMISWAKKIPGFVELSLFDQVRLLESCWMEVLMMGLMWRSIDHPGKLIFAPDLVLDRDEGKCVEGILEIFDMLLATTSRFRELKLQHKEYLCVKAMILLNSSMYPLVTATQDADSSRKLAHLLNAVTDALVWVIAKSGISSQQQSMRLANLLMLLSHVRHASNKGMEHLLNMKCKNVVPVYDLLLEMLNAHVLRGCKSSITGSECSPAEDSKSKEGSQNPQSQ
How it was run: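 HEK293T ER-beta-UAS-bla; 2% charcoal-stripped FBS; cells pre-incubated 6 hr, compound 16 hr, 37C/5% CO2; LiveBLAzer B/G FRET substrate 2 h RT; fluorescence intensity read.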

[20] = molecular target: Estrogen receptor beta (Homo sapiens) (UniProt Q92731); assay: qHTS assay to identify small molecule antagonists of the estrogen receptor beta (ER-beta) signaling pathway (AID 1259378; active means well fitted inhibition curve with a large enough effect in the signal ratio in the repeat runs, not every such curve was filed as active; the % refers to the signal ratio)
How it was run: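 ER-beta-UAS-bla HEK293T (GripTite) cells in 2% charcoal-stripped FBS medium were preincubated 6 hr at 37C, dosed with compound, then stimulated with 1 nM E2 (final) for 16 hr; beta-lactamase reporter read by B/G FRET fluorescence after 2 hr substrate loading.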

Measured: Potency

CCCCOC(=O)c1ccccc1
not listed: [15] | [16] | [17] | [18] | [19] | [20]
inactive: all other assays above

COc1ccc2c(c1)C(=O)N(CCc1ccc(S(=O)(=O)NC(=O)NC3CCCCC3)cc1)C(=O)C2(C)C
active: [17] 21.1 µM
not listed: [11] | [19] | [20]
inactive: all other assays above

COc1cc(NS(=O)(=O)c2ccc(N)cc2)nc(OC)n1
not listed: [13] | [14] | [17] | [20]
inactive: all other assays above

O=C(O)c1cc(Cl)cc([N+](=O)[O-])c1Cl
not listed: [15] | [16] | [19] | [20]
inactive: all other assays above

CC(C)=O
inactive: all assays above

Cc1ccc2ccc(Cl)cc2n1
not listed: [15] | [17] | [19] | [20]
inactive: all other assays above

O=C(O)CCSSCCC(=O)O
not listed: [15]
inactive: all other assays above

Cc1cccc(C)c1NC(=O)c1ccccc1C(=O)O
not listed: [18]
inactive: all other assays above

Source: PubChem BioAssay (Tox21)
